Data from the supplement of paper PMC8728848.
Only a selection was taken, and the strongest signals are over-represented in it overall.

What was measured:
Assay in all cases: glycan array binding signal (z-score within array); higher = stronger binding
Conditions in all cases: glycan notation: IUPAC condensed, linker removed
[1] = molecular target: Gal(b1-4)GlcNAc(b1-3)Gal(b1-4)GlcNAc(b1-3)Gal(b1-4)GlcNAc(b1-2)Man(a1-3)[Gal(b1-4)GlcNAc(b1-3)Gal(b1-4)GlcNAc(b1-3)Gal(b1-4)GlcNAc(b1-2)Man(a1-6)]Man(b1-4)GlcNAc(b1-4)GlcNAc
Outline: (§1)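 The Consortium for Functional Glycomics database supplied 3228 glycan arrays, of which those lacking an available protein sequence were dropped. The binding signal, a within-array Z-score, was averaged across arrays of the same protein sequence and across linkers. Negative scores can be read as non-binding.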

[2] = molecular target: Gal(b1-4)GlcNAc(b1-3)Gal(b1-4)GlcNAc(b1-3)Gal(b1-4)GlcNAc(b1-3)Gal(b1-4)GlcNAc(b1-2)Man(a1-3)[Gal(b1-4)GlcNAc(b1-3)Gal(b1-4)GlcNAc(b1-3)Gal(b1-4)GlcNAc(b1-3)Gal(b1-4)GlcNAc(b1-2)Man(a1-6)]Man(b1-4)GlcNAc(b1-4)[Fuc(a1-6)]GlcNAc
Outline: as §1

[3] = molecular target: Gal(b1-4)GlcNAc(b1-3)Gal(b1-4)GlcNAc(b1-3)Gal(b1-4)GlcNAc(b1-3)Gal(b1-4)GlcNAc(b1-2)[Gal(b1-4)GlcNAc(b1-3)Gal(b1-4)GlcNAc(b1-3)Gal(b1-4)GlcNAc(b1-3)Gal(b1-4)GlcNAc(b1-6)]Man(a1-6)[Gal(b1-4)GlcNAc(b1-3)Gal(b1-4)GlcNAc(b1-3)Gal(b1-4)GlcNAc(b1-3)Gal(b1-4)GlcNAc(b1-2)Man(a1-3)]Man(b1-4)GlcNAc(b1-4)[Fuc(a1-6)]GlcNAc
Outline: as §1

[4] = molecular target: Gal(b1-4)GlcNAc(b1-3)Gal(b1-4)GlcNAc(b1-3)Gal(b1-4)GlcNAc(b1-3)Gal(b1-4)GlcNAc(b1-3)Gal(b1-4)GlcNAc(b1-2)Man(a1-3)[Gal(b1-4)GlcNAc(b1-3)Gal(b1-4)GlcNAc(b1-3)Gal(b1-4)GlcNAc(b1-3)Gal(b1-4)GlcNAc(b1-3)Gal(b1-4)GlcNAc(b1-2)Man(a1-6)]Man(b1-4)GlcNAc(b1-4)GlcNAc
Outline: as §1

[5] = molecular target: Gal(b1-4)GlcNAc(b1-3)Gal(b1-4)GlcNAc(b1-3)Gal(b1-4)GlcNAc(b1-3)Gal(b1-4)GlcNAc(b1-3)Gal(b1-4)GlcNAc(b1-2)Man(a1-3)[Gal(b1-4)GlcNAc(b1-3)Gal(b1-4)GlcNAc(b1-3)Gal(b1-4)GlcNAc(b1-3)Gal(b1-4)GlcNAc(b1-3)Gal(b1-4)GlcNAc(b1-2)Man(a1-6)]Man(b1-4)GlcNAc(b1-4)[Fuc(a1-6)]GlcNAc
Outline: as §1

Gal6S(b1-3)GlcNAc6S = molecular target: Gal6S(b1-3)GlcNAc6S
Outline: as §1

GalNAc(b1-4)GlcNAc = molecular target: GalNAc(b1-4)GlcNAc
Outline: as §1

GalNAc3S(b1-4)GlcNAc = molecular target: GalNAc3S(b1-4)GlcNAc
Outline: as §1

[6] = molecular target: GlcNAc(a1-3)Gal(b1-4)GlcNAc
Outline: as §1

[7] = molecular target: GlcNAc(b1-3)Gal(b1-4)GlcNAc(b1-3)Gal(b1-4)GlcNAc(b1-3)Gal(b1-4)GlcNAc(b1-3)Gal(b1-4)GlcNAc(b1-2)Man(a1-3)[GlcNAc(b1-3)Gal(b1-4)GlcNAc(b1-3)Gal(b1-4)GlcNAc(b1-3)Gal(b1-4)GlcNAc(b1-3)Gal(b1-4)GlcNAc(b1-2)Man(a1-6)]Man(b1-4)GlcNAc(b1-4)[Fuc(a1-6)]GlcNAc
Outline: as §1

GlcNAc(b1-3)GalNAc = molecular target: GlcNAc(b1-3)GalNAc
Outline: as §1

Man(a1-2)Man(a1-3)Man = molecular target: Man(a1-2)Man(a1-3)Man
Outline: as §1

Neu5Ac(a2-3)Gal = molecular target: Neu5Ac(a2-3)Gal
Outline: as §1

[8] = molecular target: Neu5Ac(a2-3)Gal(b1-3)GalNAc
Outline: as §1

[9] = molecular target: Neu5Ac(a2-3)Gal(b1-3)GlcNAc(b1-3)Gal(b1-4)GlcNAc
Outline: as §1

[10] = molecular target: Neu5Ac(a2-3)Gal(b1-3)[Neu5Ac(a2-6)]GlcNAc(b1-3)[Fuc(a1-3)[Gal(b1-4)]GlcNAc(b1-6)]Gal(b1-4)Glc
Outline: as §1

[11] = molecular target: Neu5Ac(a2-3)Gal(b1-4)GlcNAc(b1-3)Gal(b1-4)GlcNAc(b1-3)Gal(b1-4)GlcNAc(b1-2)Man(a1-3)[Neu5Ac(a2-3)Gal(b1-4)GlcNAc(b1-3)Gal(b1-4)GlcNAc(b1-3)Gal(b1-4)GlcNAc(b1-2)Man(a1-6)]GalNAc
Outline: as §1

[12] = molecular target: Neu5Ac(a2-3)Gal(b1-4)[Fuc(a1-3)]GlcNAc(b1-3)GalNAc
Outline: as §1

[13] = molecular target: Neu5Ac(a2-3)Gal6S(b1-4)[Fuc(a1-3)]GlcNAc
Outline: as §1

[14] = molecular target: Neu5Ac(a2-6)Gal(b1-3)GlcNAc(b1-3)[Gal(b1-4)GlcNAc(b1-6)]Gal(b1-4)Glc
Outline: as §1

[15] = molecular target: Neu5Ac(a2-6)Gal(b1-4)GlcNAc(b1-2)Man(a1-6)[GlcNAc(b1-2)Man(a1-3)]Man(b1-4)GlcNAc(b1-4)GlcNAc
Outline: as §1

[16] = molecular target: Neu5Ac(a2-6)Gal(b1-4)GlcNAc(b1-3)Gal(b1-4)[Fuc(a1-3)]GlcNAc(b1-3)Gal(b1-4)[Fuc(a1-3)]GlcNAc
Outline: as §1

Neu5Ac(a2-8)Neu5Ac = molecular target: Neu5Ac(a2-8)Neu5Ac
Outline: as §1

[17] = molecular target: Neu5Gc(a2-3)Gal(b1-3)[Fuc(a1-4)]GlcNAc
Outline: as §1

[18] = molecular target: Neu5Gc(a2-3)Gal(b1-4)GlcNAc(b1-3)Gal(b1-4)GlcNAc(b1-2)Man(a1-3)[Neu5Gc(a2-3)Gal(b1-4)GlcNAc(b1-3)Gal(b1-4)GlcNAc(b1-2)Man(a1-6)]Man(b1-4)GlcNAc(b1-4)GlcNAc
Outline: as §1

B1: GS7807H-bfa-490-18-490 (Bacteroides fragilis) (protein)
chain: GNLEEMNIDPDNATQTHPKLLLTQICMNAFKRGTDGMYATKKVIQADGESADQYYKWTRGSFGYYDNLRNVQKMGEEAERVNAPVYTALTKFFRAYYFYELTLRFGDIPYSQALKGEKEEIYTPEYDAQEDVFAGILQELREADEILANDASVIDGDIIYNGNSTQWRKLINSFRLKVLMTLSNHTTVGNINIASEFKNIATNSPLMNSLADNGQLVYLDQQGNRYPQFNAQWSGYYMDDTFIQRMRERRDPRLFIFSAQTNKGKTEGKPIDDFSSYEGGDPAAPYSDAIIKVSEGTISPINDRFRTDPIVEPTMLMGYAELQQILAEAVVRGWISGNAQTYYEKGIRASFSFYETHAKDYAGYLNENAVAQYLKEPLVDFTQASGTEEQIERIIMQKYLVTFYQGNWDSFYEQLRTGYPDFRRPAGTEIPKRWMYPQGEYDNNGTNVETAITRQFGAGNDKINQATWWQKKS
[1]
  glycan array binding signal (z-score): 2.19
[2]
  glycan array binding signal (z-score): 2.51
[3]
  glycan array binding signal (z-score): 2.08
[4]
  glycan array binding signal (z-score): 1.71
[5]
  glycan array binding signal (z-score): 2.17
Gal6S(b1-3)GlcNAc6S
  glycan array binding signal (z-score): 1.52
GalNAc(b1-4)GlcNAc
  glycan array binding signal (z-score): 0.462
GalNAc3S(b1-4)GlcNAc
  glycan array binding signal (z-score): -0.743
[6]
  glycan array binding signal (z-score): -0.677
[7]
  glycan array binding signal (z-score): 4.28
GlcNAc(b1-3)GalNAc
  glycan array binding signal (z-score): -0.454
Man(a1-2)Man(a1-3)Man
  glycan array binding signal (z-score): 0.369
Neu5Ac(a2-3)Gal
  glycan array binding signal (z-score): -0.022
[8]
  glycan array binding signal (z-score): -0.368
[9]
  glycan array binding signal (z-score): -0.526
[10]
  glycan array binding signal (z-score): -0.176
[11]
  glycan array binding signal (z-score): 9.02
[12]
  glycan array binding signal (z-score): 5.66
[13]
  glycan array binding signal (z-score): -0.29
[14]
  glycan array binding signal (z-score): 0.078
[15]
  glycan array binding signal (z-score): -0.141
[16]
  glycan array binding signal (z-score): -0.32
Neu5Ac(a2-8)Neu5Ac
  glycan array binding signal (z-score): -0.459
[17]
  glycan array binding signal (z-score): -0.469
[18]
  glycan array binding signal (z-score): -0.11
